Screens (PubChem)
A selection: hits, their analogues and other compounds. The true share with any hit is near 3.1%.
VDR inhibitor – Inhibitors of the vitamin D receptor (VDR): qHTS; AID 504847, 2011; Vitamin D3 receptor (Homo sapiens), P11473; VDR-SRC2-3 peptide fluorescence polarization, 2 h; Potency, µM, most hits filed as inhibitors; actives 0.93% (n = 400,000)
Target sequence (P11473 whole entry, looked up): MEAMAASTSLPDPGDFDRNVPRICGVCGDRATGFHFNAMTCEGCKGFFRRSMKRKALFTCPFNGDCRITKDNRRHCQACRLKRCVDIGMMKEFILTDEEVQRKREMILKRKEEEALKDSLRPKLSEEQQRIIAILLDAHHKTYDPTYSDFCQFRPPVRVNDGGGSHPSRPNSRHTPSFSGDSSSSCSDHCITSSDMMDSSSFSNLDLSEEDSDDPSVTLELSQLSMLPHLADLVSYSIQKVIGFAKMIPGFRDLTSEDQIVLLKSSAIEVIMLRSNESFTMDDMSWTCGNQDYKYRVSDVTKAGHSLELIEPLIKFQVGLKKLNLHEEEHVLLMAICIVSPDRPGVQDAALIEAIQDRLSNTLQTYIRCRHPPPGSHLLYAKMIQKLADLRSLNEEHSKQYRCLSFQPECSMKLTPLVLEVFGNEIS
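Fluorescence polarization assay measuring small-molecule disruption of VDR binding to the coregulator peptide SRC2-3. Compounds were pin-transferred (23 nl) into the reagent mix and incubated 2 h at room temperature before reading.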
Pin1 inhibitor – qHTS Assay to Find Inhibitors of Pin1; AID 504891, 2011; actives 0.009% (n = 390,000); Potency, µM (titrated, usually from 115 µM), usual class: inhibitors; Peptidyl-prolyl cis-trans isomerase NIMA-interacting 1 (Homo sapiens), Q13526; Pin1 FP peptide displacement, HiFluor488, 10 min; active = well fitted inhibition curve with a large enough effect in the polarisation, with a control signal flat, not every such curve was filed as active; inconclusive = small, poorly fitted or top-dose-only effect, or effect the other way, or a change in a side signal; inactive = no such curve, though single readings can be large or run the other way; the % refers to the polarisation
Target sequence (Q13526 whole entry, looked up): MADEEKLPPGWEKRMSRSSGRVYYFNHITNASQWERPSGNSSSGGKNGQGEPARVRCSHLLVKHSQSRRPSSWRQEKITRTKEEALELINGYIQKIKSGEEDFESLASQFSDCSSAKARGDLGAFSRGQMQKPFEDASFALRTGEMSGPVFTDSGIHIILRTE
Tb PFK block – qHTS Assay to Find Inhibitors of T. brucei phosphofructokinase; ATP-dependent 6-phosphofructokinase (Trypanosoma brucei brucei), O15648; T. brucei PFK, ADP-Glo luminescence; Potency, µM (highest dose often 57.5 µM), hits mostly inhibitors; actives 0.17% (n = 330,000); AID 485367, 2010; note: nearly all actives have a fitted effect of over 60% in size
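Luminescent ADP detection (ADP-Glo, two-step: ATP depletion then ADP-to-ATP conversion for luciferase) reported PFK activity after 45 min room-temperature reaction of 1.25 nM enzyme with 0.5 mM F6P and 0.1 mM ATP at pH 8.0.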
TDP1 inh – qHTS Assay for Inhibitors of Tyrosyl-DNA Phosphodiesterase (TDP1); actives 0.28% (n = 350,000); Tyrosyl-DNA phosphodiesterase 1 (Homo sapiens), Q9NUW8; recombinant TDP1, AlphaScreen DNA substrate cleavage; AID 485290, 2010; Potency, µM (top dose mostly 130 µM), actives largely listed as inhibitors; note: nearly all actives have a fitted effect of over 40% in size
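Here, a 5' biotin and 3' phosphotyrosine-FITC DNA oligonucleotide reports Tdp1 activity: intact substrate bridges AlphaScreen beads, while cleavage leaves a 3' phosphate and drops signal. All incubations at room temperature.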
ASM inhibitor – Inhibitors of Secretory Acid Sphingomyelinase (S-ASM): qHTS; Sphingomyelin phosphodiesterase (Homo sapiens), P17405; AID 504937, 2011; Potency, µM (top dose mostly 57.5 µM), most hits filed as inhibitors; actives 0.006% (n = 340,000); placental ASM, HMU-PC fluorogenic substrate, 60 min
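Steps: dispense placental human ASM, pin compound, wait 10 min at room temperature, add HMU-PC0 substrate at 9 uM final, incubate 60 min at 37 °C, add stop solution raising pH to 10, read fluorescence.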
PLK1 PBD inh – qHTS for Inhibitors of PLK1-PDB (polo-like kinase 1 - polo-box domain): Primary Screen. Serine/threonine-protein kinase PLK1 (Homo sapiens), P53350. Plk1 PBD binding of FITC phosphopeptide, fluorescence polarization. Potency, µM, actives largely listed as inhibitors. actives 2.8% (n = 360,000). AID 720504, 2013; note: series mostly up to about 57 µM; nearly all actives have a fitted effect of over 65% in size
Each line names hits and unclear results; the compound was inactive in the other large screens; ! = a repeat was not active. Unless noted, calls come from the whole dose curve; as a rule, active = well fitted curve in the direction sought with a large enough effect; inconclusive = small, poorly fitted or top-dose-only effect, or another doubt; inactive = no such curve, though single readings can be large; an effect the other way counts as inactive or inconclusive.

O=C(Nc1ccccc1)C(Cl)C(=O)c1ccccc1 (stereo not drawn)	VDR inhibitor inconclusive, PLK1 PBD inh 1.5µM (no result: TDP1 inh)
N#CN1CCC(NS(=O)(=O)c2ccc(F)cc2)CC1	none (no result: VDR inhibitor, Tb PFK block, ASM inhibitor, PLK1 PBD inh)
COc1ccc(NC(=O)c2cccc(N3C(=O)c4cccc([N+](=O)[O-])c4C3=O)c2)cc1	none
Cc1ccc(S(=O)(=O)NNc2nc3ccccc3nc2C(F)(F)F)cc1	VDR inhibitor inconclusive, PLK1 PBD inh 8.4µM
CSCC[C@H](NC(=O)[C@H](CC(C)C)NC(=O)CNC(=O)[C@H](Cc1ccc(O)cc1)NC(=O)[C@H](Cc1ccccc1)NC(=O)[C@H](CCCCN)NC(=O)[C@H](CC(N)=O)NC(=O)[C@@H]1CCCN1C(=O)[C@H](CC(=O)O)NC(=O)[C@H](C)NC(=O)[C@@H]1CCC(=O)N1)C(N)=O	none (no result: Pin1 inhibitor, Tb PFK block, ASM inhibitor, PLK1 PBD inh)
C=CCn1cccc(C(=O)Nc2ccc(OCC)cc2)c1=O	PLK1 PBD inh 24µM
O=C1C=CC(=O)C(CNc2ccc(C(=O)OCc3ccccc3)cc2)=C1	VDR inhibitor inconclusive, PLK1 PBD inh 13µM (no result: Tb PFK block, TDP1 inh)
CCOC(=O)c1c(-c2ccccc2)csc1NC(=O)CSc1nc(C)cc(C)n1	none
COC(=O)C1(C(=O)OC)Cc2ccccc2N(S(=O)(=O)c2ccc(C)cc2)C1CC(C)=O (stereo not drawn)	none (no result: VDR inhibitor, Pin1 inhibitor, Tb PFK block, TDP1 inh, ASM inhibitor)
C=CCOc1c(OC)cc(/C=N/Nc2cccc(C(=O)O)c2)c(Br)c1Br	VDR inhibitor inconclusive, PLK1 PBD inh 30µM (no result: Pin1 inhibitor)
COC(=O)C1=C(C(=O)OC)SC2(S1)C(C(=O)OC)=C(C(=O)OC)SC1=C2c2cc(C)ccc2NC1(C)C	VDR inhibitor inconclusive, PLK1 PBD inh 3.36µM
COC(=O)c1ccc(C2C=C(c3ccc(Cl)cc3)Nc3nc4ccccc4n32)cc1 (stereo not drawn)	Pin1 inhibitor inconclusive (no result: Tb PFK block, ASM inhibitor, PLK1 PBD inh)
CNC(=O)[C@]1(C(F)(F)F)C[C@H](CCC2CCCCC2)CCCO1	none (no result: Tb PFK block, ASM inhibitor, PLK1 PBD inh)
Cc1cccc(C)c1-n1nnnc1C1(Nc2ccccc2)CCCCC1	none
CCCC(=O)NNc1cc(=O)c2c(=O)n(C)c(=O)n(C)c2[nH]1	none
O=Cc1ccc(CO)o1	none (no result: VDR inhibitor, Pin1 inhibitor, Tb PFK block, ASM inhibitor, PLK1 PBD inh)
Cc1c(C(=O)N2CCCCC2)c(S(=O)(=O)N2CCC(C)CC2)c(C)n1C	VDR inhibitor inconclusive, PLK1 PBD inh 21µM
CC1(C)[C@H]2CC[C@]1(C)[C@@H](OC(=O)C[N+]1(C)CCOCC1)C2	none
Nc1cc(C(=O)O)c(N)c2c1C(=O)c1ccccc1C2=O	VDR inhibitor 8.9µM, Pin1 inhibitor inconclusive, PLK1 PBD inh 19µM
CN(C)C(=O)c1ccc(-c2nc(-n3ccnc3)c3ccccc3n2)cc1	none (no result: Pin1 inhibitor, Tb PFK block, TDP1 inh, ASM inhibitor, PLK1 PBD inh)
CCc1cccc(C)c1NC(=O)c1cc(S(=O)(=O)N(C)Cc2ccccc2)ccc1F	none (no result: Tb PFK block, ASM inhibitor, PLK1 PBD inh)
CCn1cc(S(=O)(=O)c2cccc(Cl)c2)c(=O)c2cc(F)c(N3CCN(C)CC3)cc21	none (no result: Tb PFK block, ASM inhibitor, PLK1 PBD inh)
Cc1cc(C)c(C(=O)Cn2cnc3cc([N+](=O)[O-])ccc3c2=O)cc1C	none
CO[C@H]1/C=C/O[C@@]2(C)Oc3c(C)c(O)c4c(O)c(c(/C=N\N5CCN(C6CCCC6)CC5)c(O)c4c3C2=O)NC(=O)/C(C)=C\C=C\[C@H](C)[C@H](O)[C@@H](C)[C@@H](O)[C@@H](C)[C@H](OC(C)=O)[C@@H]1C	VDR inhibitor 11µM (no result: Pin1 inhibitor, Tb PFK block, TDP1 inh, ASM inhibitor, PLK1 PBD inh)
O=C(O)c1cccc(N2C(=O)C3CC=CCC3C2=O)c1 (stereo not drawn)	none
Cc1nnc(SCC(=O)N(CC(C)C)C2CCS(=O)(=O)C2)n1N (stereo not drawn)	none
CC(C)(C)c1n[nH]c2c1CCCC2	PLK1 PBD inh 27µM
COc1cccc2c1OC1(C)CC2NC(=O)N1c1cccc(C(=O)Nc2ccc3c(c2)OCCO3)c1 (stereo not drawn)	PLK1 PBD inh 30µM
Cc1ccc(NS(=O)(=O)c2c(C(=O)N3CCCCCC3)c(C)n(C)c2C)cc1C	PLK1 PBD inh 21µM
C=CCOc1c(/C=N\NC(N)=O)cccc1OC	none
